Data reported in PubChem BioAssay AID602274 (Sanford-Burnham Center for Chemical Genomics, 2012).
In all, about 360,000 compounds went through this assay and about 160 (0.044%) were called active. Cut-off read from the data, not from the text of the source: active = survival enhancement above about 18%; inactive = the rest. The sample as a whole holds a higher share of actives than the screen did.

experiment: enhancers of single-cell hiPSC survival, primary screen, ATPlite luminescence (AID 602274); conditions: at 20 µM, stronger effect = higher value, 100% = ROCK inhibitor wells, 0% = DMSO;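 note: cells exposed to compounds for 16 hours before the ATP read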

| Compound | survival enhancement |
| --- | --- |
| COc1ccc(-c2ccc(CNCCCN3CCOCC3)o2)cc1Cl | -1.8% (inactive) |
| CC(=O)c1ccccc1NC(=O)COC(=O)C1COc2ccccc2O1 (centres undefined) | -0.2% (inactive) |
| CCn1c(=S)sc2c(=O)n(CC(=O)Nc3cccc(Br)c3)c(C)nc21 | -0.2% (inactive) |
| O=C(CSc1nnc(CN2CCCC2)n1-c1ccc(F)cc1)c1ccc2c(c1)OCO2 | 0% (inactive) |
| CC(=NCc1ccc2c(c1)OCO2)C1=C(O)c2ccccc2C1=O | 2.2% (inactive) |
| CC1CCCCC1NC(=O)Cn1c(=O)cnc2ccccc21 (centres undefined) | -0.7% (inactive) |
| CN(Cc1ccc(F)cc1)C(=O)COc1ccc2ccccc2c1 | -0.4% (inactive) |
| CCCNc1c(N)c(=O)c1=O | -0.6% (inactive) |
| O=C(CN1C(=O)c2cccnc2Oc2ccc(Cl)cc21)Nc1ccc(F)cc1 | -2% (inactive) |
| CC(C)C[C@H](NC(=O)C1CCC(CNC(=O)[C@@H]2CCCN2C(=O)OC(C)(C)C)CC1)C(=O)O (some centres undefined) | 0.8% (inactive) |
| O=C(CNCCC1=CCCCC1)Nc1ccccc1N1CCCCCC1 | -0.7% (inactive) |
| CCC(=NC1CC(C)(C)NC(C)(C)C1)C1=C(O)CC(C)(C)CC1=O | -1.8% (inactive) |
| Cc1ccc(S(=O)(=O)N2CCN(C(=O)COC(=O)/C=C/c3cccc(Cl)c3)CC2)c(C)c1 | -0.9% (inactive) |
| CC(=O)NNC1=Nc2ccccc2N(C)C(C)C1 (centres undefined) | -0.5% (inactive) |
| Cc1ccc(S(=O)(=O)N2CCOCC2)cc1NC(=O)COC(=O)c1cnccn1 | -1.4% (inactive) |
| CN1CCN(C(=O)c2cnn(-c3ccccc3)c2NC(=O)c2ccc([N+](=O)[O-])cc2)CC1 | 0.5% (inactive) |
| CNC(=O)NC(=O)C(OC(=O)c1cccc(S(=O)(=O)N2CCCCC2)c1)c1ccccc1 (centres undefined) | 0.1% (inactive) |
| COCCC(=O)N1CCC(Oc2ccc(C(=O)NCc3ccon3)cc2)CC1 | -0.4% (inactive) |
| Cc1ccc(C(=O)N/C(=C\c2ccco2)C(=O)NC2CCS(=O)(=O)C2)cc1 (centres undefined) | -0.5% (inactive) |
| O=C(Nc1ccccc1N1CCCC1)c1ccc(F)c(S(=O)(=O)N2CCOCC2)c1 | -0.3% (inactive) |
| CC(C)(C)C(=O)NCCCNc1ccc([N+](=O)[O-])cc1 | -0.5% (inactive) |
| Cc1cc2cc3c(cc2nc1SCC(=O)Nc1c(C)cccc1C)CCC3 | -1.9% (inactive) |
| COc1ccccc1CCNC(=O)c1cnccn1 | 0.7% (inactive) |
| Cc1ccc2cccc(S(=O)(=O)N3CCN(c4ccccc4F)CC3)c2n1 | 0% (inactive) |
| CC1CCCC(NC(=O)COC(=O)c2ccccc2C(=O)N(C)C2CCCCC2)C1C (centres undefined) | 0.8% (inactive) |
| C/C(=N\Nc1cccc(C(=O)O)c1)c1ccc2c(c1)Nc1ccccc1S2 | -0.6% (inactive) |
| Nc1ncnc2c1ncn2[C@@H]1O[C@H](C(=O)NCC(F)(F)F)[C@@H](O)[C@H]1O | 1.8% (inactive) |

| Compound | survival enhancement |
| --- | --- |
| COC(=O)C1=C(Nc2ccc(C)cc2)C=C(C)C(C(=O)OC)C1c1ccc(F)cc1 (centres undefined) | -0.6% (inactive) |
| CCN1C[C@@H]2[C@@H]3C(=O)N(C)C(=O)[C@@H]3[C@](C)(C1=O)N2C(=O)c1ccccc1 | -1.3% (inactive) |
| O=C(NN=Cc1ccccc1O)C(=O)NN=Cc1ccccc1O | -1.8% (inactive) |
| C=CCn1nc(-c2ccccc2)c2c(C)onc2c1=O | 0.6% (inactive) |
| CCNC(=O)N1CCCC(C(=O)c2ccc(-c3ccccc3)cc2)C1 (centres undefined) | 1.4% (inactive) |
| Cc1ccccc1N1CCN(Cc2nc(Cc3ccccc3F)no2)CC1 | -0.1% (inactive) |
| C[C@H]1CN([C@@H](C)CO)C(=O)c2cc(Br)cnc2O[C@H]1CN(C)S(=O)(=O)c1cccs1 | 3.8% (inactive) |
| COc1ccc(C(C#N)(CC(=O)O)c2cnccn2)cc1OC (centres undefined) | 27% (active) |
| C=CCc1cccc2cc(C(=O)NC3CCCC3)c(=O)oc12 | 0.2% (inactive) |
| Cc1nc(C(F)(F)F)ccc1C(=O)N1CCC1(C)C(=O)NS(=O)(=O)c1ccc(F)cc1F (centres undefined) | -1.2% (inactive) |
| Cn1cc(CN2CCCC(CO)C2)c(-c2ccc(Oc3ccccc3)cc2)n1 (centres undefined) | 4.5% (inactive) |
| O=C(COC(=O)C12CC3CC(CC(O)(C3)C1)C2)NC12CC3CC(CC(C3)C1)C2 | 4.1% (inactive) |
| COC(=O)CCSc1cc([N+](=O)[O-])cc2c1c(C1OCCS1)nn2-c1ccccc1 (centres undefined) | 19.1% (active) |
| CCCCSc1nnc2c(n1)OC=Nc1ccccc1-2 | 1% (inactive) |
| CCc1c(C)sc(NC(=O)c2cccs2)c1C(N)=O | -1.4% (inactive) |
| COc1cc(OC)cc(-c2c(C#Cc3ccsc3)c3cc(-c4ccc(SC)cc4)ccc3n2C)c1 | 1.4% (inactive) |
| c1ccc2cc3c(NCCN4CCOCC4)ccnc3cc2c1 | -2.3% (inactive) |
| COc1cccc(CNC(=O)CCN2C(=S)NC(C)(C)CC2C)c1 (centres undefined) | -0.7% (inactive) |
| CCn1c2c(c3ccc(OC)cc31)CCCC2=O | 0.7% (inactive) |
| CCCCN1C(=O)CC(N2CCOCC2)C1=O (centres undefined) | 1.8% (inactive) |
| O=C(O)c1ccc(-n2cccc2)cc1O | -3.7% (inactive) |
| CCc1nnc(NC(=O)C2CC(=O)N(c3ccc4c(c3)OCCO4)C2)s1 (centres undefined) | -0.7% (inactive) |
| CC[C@H]1OC(=O)[C@H](C)[C@@H](O[C@H]2C[C@@](C)(OC)[C@@H](O)[C@H](C)O2)[C@H](C)[C@@H](O[C@@H]2O[C@H](C)C[C@H](N(C)C)[C@H]2O)[C@](C)(O)C[C@@H](C)[C@@H]2N[C@@H](COCCOC)O[C@H]([C@H]2C)[C@]1(C)O | 1.7% (inactive) |
| O=C(Nc1ccc(N2CCOCC2)nc1)c1c(F)cccc1F | -0.6% (inactive) |
| COc1cc(CO)c(C2(CO)CCCC2)cc1OC | 3.1% (inactive) |
| O=C(O)c1ccc([N+](=O)[O-])cc1Sc1ccsc1 | 6.3% (inactive) |
| C1=C(N2CCOCC2)/C(=C/c2nc3ccccc3[nH]2)CC1 | 3.5% (inactive) |
